PubChem BioAssay (EPA / NIEHS)
The source holds several records for some structures; these can differ, active in one and inactive in another. Activity calls are given as the source filed them. Rule for the calls: active = hit-call score of the fitted dose curve at least 0.9, where 1 is the maximum; inactive = score below 0.9.

assay: ATG_AP_1_CIS: Attagene CIS-FACTORIAL HepG2 Assay for human Activator Protein 1 (AP-1) (AID 2282931); details: HepG2 Attagene cis-factorial AP-1 reporter mRNA; actives raise or lower the signal
Procedure, shortened: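 HepG2 cells transiently transfected with cis-element-driven multiplex reporter units; 24 h compound exposure. Reporter mRNA quantified by RT-PCR, FAM-labelled fragments resolved by capillary electrophoresis; bidirectional fit versus DMSO baseline.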

SMILES | outcome | AC50
CN1COCN(Cc2cnc(Cl)s2)C1=N[N+](=O)[O-] | inactive | –
O=C(O)c1cc(Oc2ccc(C(F)(F)F)cc2Cl)ccc1[N+](=O)[O-] | inactive | –
Nc1c(Cl)cc([N+](=O)[O-])cc1Cl | – | 75.2 µM (active)
CSc1nc(NC(C)C)nc(NC(C)C)n1 | inactive | –
COP(=O)(NC(C)=O)SC (centres undefined) | inactive | –
CCOP(=S)(OCC)OC(Cl)C(Cl)(Cl)Cl (centres undefined) | inactive | –
CCC(=O)Nc1ccc(Cl)c(Cl)c1 | inactive | –
COc1cccc(C(=O)NN(C(=O)c2cc(C)cc(C)c2)C(C)(C)C)c1C | inactive | –
CC(C)[C@H](C(=O)O[C@H](C#N)c1cccc(Oc2ccccc2)c1)c1ccc(Cl)cc1 | inactive | –
CCCSP(=O)(OCC)SCCC | inactive | –
CC1(C(=O)Nc2ccc(O)c(Cl)c2Cl)CCCCC1 | – | 30 µM (active)
CN(C)[C@@H]1C(=O)C(C(N)=O)=C(O)[C@@]2(O)C(=O)C3=C(O)c4c(O)cccc4[C@@](C)(O)[C@H]3[C@H](O)[C@@H]12 | inactive | –
N#CSCSC#N | inactive | –
Cc1ccn2nc(S(=O)(=O)Nc3c(F)cccc3F)nc2n1 | inactive | –
CCCCOC(=O)c1ccccc1C(=O)O | inactive | –
CCc1cccc(CC)c1N(COC)C(=O)CCl | – | 6.1 µM (active)
CCOP(=O)(OCC)Oc1cc(C)nc(C(C)C)n1 | inactive | –

assay: ATG_AP_2_CIS: Attagene CIS-FACTORIAL HepG2 Assay for human Activator Protein 2 (AP-2) (AID 2282932); details: HepG2 AP-2 cis-reporter, Attagene transcription factor profiling; actives raise or lower the signal
Procedure, shortened: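 Transiently transfected HepG2 cells are exposed to chemical for 24 h. Reporter transcripts are then measured as fluorescence following RT-PCR and capillary separation, and gain- or loss-of-signal is fitted relative to DMSO.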

SMILES | outcome
Nc1c(Cl)cc([N+](=O)[O-])cc1Cl | inactive
CCCSP(=O)(OCC)Oc1ccc(Br)cc1Cl (centres undefined) | inactive
CCCSP(=O)(OCC)SCCC | inactive
FC(F)C(F)(F)OCC(Cn1cncn1)c1ccc(Cl)cc1Cl (centres undefined) | inactive
CSC1=N[C@@](C)(c2ccccc2)C(=O)N1Nc1ccccc1 | inactive
COP(=O)(OC)C(O)C(Cl)(Cl)Cl (centres undefined) | inactive
Cc1ccn2nc(S(=O)(=O)Nc3c(F)cccc3F)nc2n1 | inactive
CCC(CC)Nc1c([N+](=O)[O-])cc(C)c(C)c1[N+](=O)[O-] | inactive
C[N+]1(C)CCCCC1 | inactive
CCOC(=O)COc1cc(-c2nn(C)c(OC(F)F)c2Cl)c(F)cc1Cl | inactive

assay: ATG_BRE_CIS: Attagene CIS-FACTORIAL HepG2 Assay for human Bone Morphogenetic Protein (BMP) Response Element (BRE) (AID 2282933); details: HepG2 BMP response element reporter, Attagene transcription factor profiling; actives raise or lower the signal
Procedure, shortened: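 HepG2 cells transiently transfected with multiplexed cis-element reporter units were dosed with chemical for 24 h. Reporter mRNA was measured by RT-PCR with fluorescent labelling, HpaI digestion and capillary electrophoresis; bidirectional fitting relative to DMSO.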

SMILES | outcome | AC50
CN1COCN(Cc2cnc(Cl)s2)C1=N[N+](=O)[O-] | inactive | –
O=C(O)c1cc(Oc2ccc(C(F)(F)F)cc2Cl)ccc1[N+](=O)[O-] | inactive | –
Nc1c(Cl)cc([N+](=O)[O-])cc1Cl | – | 36.1 µM (active)
CSc1nc(NC(C)C)nc(NC(C)C)n1 | inactive | –
COP(=O)(NC(C)=O)SC (centres undefined) | inactive | –
CCOP(=S)(OCC)OC(Cl)C(Cl)(Cl)Cl (centres undefined) | inactive | –
COc1cc(OC)nc(Sc2cccc(Cl)c2C(=O)O)n1 | inactive | –
CC1=NNC(=O)N(/N=C/c2cccnc2)C1 | inactive | –
CCC(=O)Nc1ccc(Cl)c(Cl)c1 | inactive | –
COc1cccc(C(=O)NN(C(=O)c2cc(C)cc(C)c2)C(C)(C)C)c1C | inactive | –
CCCSP(=O)(OCC)Oc1ccc(Br)cc1Cl (centres undefined) | inactive | –
COc1ccc(C(=CC(=O)N2CCOCC2)c2ccc(Cl)cc2)cc1OC | – | 11.9 µM (active)
S=C1NCCN1 | inactive | –
CC(C)[C@H](C(=O)O[C@H](C#N)c1cccc(Oc2ccccc2)c1)c1ccc(Cl)cc1 | inactive | –
CCOP(=S)(OCC)Oc1ccc([N+](=O)[O-])cc1 | inactive | –
Nc1nc(N)nc(NC2CC2)n1 | inactive | –
CCCSP(=O)(OCC)SCCC | inactive | –
FC(F)C(F)(F)OCC(Cn1cncn1)c1ccc(Cl)cc1Cl (centres undefined) | – | 58.4 µM (active)

SMILES | outcome | AC50
CC1(C(=O)Nc2ccc(O)c(Cl)c2Cl)CCCCC1 | – | 39.3 µM (active)
CN(C)[C@@H]1C(=O)C(C(N)=O)=C(O)[C@@]2(O)C(=O)C3=C(O)c4c(O)cccc4[C@@](C)(O)[C@H]3[C@H](O)[C@@H]12 | inactive | 71.1 µM (active)
CNC(=O)Oc1cccc2c1OC(C)(C)O2 | – | 42 µM (active)
CSC1=N[C@@](C)(c2ccccc2)C(=O)N1Nc1ccccc1 | – | 5.2 µM (active)
CC(C)=CC1C(C(=O)OCN2C(=O)C3=C(CCCC3)C2=O)C1(C)C (centres undefined) | – | 50 µM (active)
CC[C@H](C)[C@H]1O[C@]2(C=C[C@@H]1C)C[C@@H]1C[C@@H](C/C=C(\C)[C@@H](O[C@H]3C[C@H](OC)[C@@H](O[C@H]4C[C@H](OC)[C@@H](NC)[C@H](C)O4)[C@H](C)O3)[C@@H](C)/C=C/C=C3\CO[C@@H]4[C@H](O)C(C)=C[C@@H](C(=O)O1)[C@]34O)O2 | inactive | –
N#CSCSC#N | inactive | –
COP(=O)(OC)C(O)C(Cl)(Cl)Cl (centres undefined) | – | 30.1 µM (active)
Cc1ccn2nc(S(=O)(=O)Nc3c(F)cccc3F)nc2n1 | inactive | –
CCC(CC)Nc1c([N+](=O)[O-])cc(C)c(C)c1[N+](=O)[O-] | inactive | –
CCCCOC(=O)c1ccccc1C(=O)O | inactive | –
CCCOc1nn(C(=O)NS(=O)(=O)c2ccccc2C(=O)OC)c(=O)n1C | inactive | –
C[N+]1(C)CCCCC1 | inactive | –
CC(C)N(C(=O)SCC(Cl)=C(Cl)Cl)C(C)C | inactive | –
CCOP(=S)(OCC)Oc1ccc2c(C)c(Cl)c(=O)oc2c1 | inactive | –
CCc1cccc(CC)c1N(COC)C(=O)CCl | inactive | –
CCOC(=O)COc1cc(-c2nn(C)c(OC(F)F)c2Cl)c(F)cc1Cl | inactive | –
CCOP(=O)(OCC)Oc1cc(C)nc(C(C)C)n1 | inactive | –
